# Laboratory results reported in the supplement of paper PMC8728848.
# The entries come from a sample that favours the strongest signals as a whole.
# B1: NKR-PIC (Mus musculus) (protein)
# chain: GTGQKPSREKCCVFIQENLNKTTDCSVNLECPQDWLLHRDKCFHVSQVSNTWEEGQADCGRKGATLLLIQDQEELRFLLDSIKEKYNSFWIGLRFTLPDMNWKWINGTTFNSDVLKITGVTENGSCASILGDKVTPESCASDNRWICQKELNHETPSNDSGT
# How the values were obtained:
# Experiment in all cases: glycan array binding signal (z-score within array); higher = stronger binding
# Settings in all cases: glycan notation: IUPAC condensed, linker removed
# Fuc(a1-2)Gal(b1-3)GalNAc = molecular target: Fuc(a1-2)Gal(b1-3)GalNAc
# Method in brief: (§1)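 The binding signal is a Z-score computed within each array. Data were drawn from 3228 arrays in the Consortium for Functional Glycomics database, restricted to those with a known protein sequence. Scores were averaged over arrays of the same protein sequence at different concentrations or buffers, and over linkers, and negative values can be taken as non-binding.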
# Fuc(a1-2)Gal(b1-3)GlcNAc = molecular target: Fuc(a1-2)Gal(b1-3)GlcNAc
# Method in brief: as §1
# [1] = molecular target: Fuc(a1-2)Gal(b1-3)GlcNAc(b1-2)Man(a1-3)[Fuc(a1-2)Gal(b1-3)GlcNAc(b1-2)Man(a1-6)]Man(b1-4)GlcNAc(b1-4)GlcNAc
# Method in brief: as §1
# [2] = molecular target: Fuc(a1-2)Gal(b1-3)GlcNAc(b1-3)GalNAc
# Method in brief: as §1
# [3] = molecular target: Fuc(a1-2)Gal(b1-3)GlcNAc(b1-3)[Neu5Ac(a2-6)Gal(b1-4)GlcNAc(b1-6)]Gal(b1-4)Glc
# Method in brief: as §1
# [4] = molecular target: Fuc(a1-2)Gal(b1-4)GlcNAc(b1-2)Man
# Method in brief: as §1
# [5] = molecular target: Fuc(a1-2)Gal(b1-4)GlcNAc6S
# Method in brief: as §1
# Fuc(a1-2)Gal6S(b1-4)Glc = molecular target: Fuc(a1-2)Gal6S(b1-4)Glc
# Method in brief: as §1
# [6] = molecular target: Fuc(a1-2)[Gal(a1-3)]Gal(b1-4)GlcNAc(b1-2)Man(a1-3)[Fuc(a1-2)[Gal(a1-3)]Gal(b1-4)GlcNAc(b1-2)Man(a1-6)]Man(b1-4)GlcNAc(b1-4)[Fuc(a1-6)]GlcNAc
# Method in brief: as §1
# [7] = molecular target: Fuc(a1-2)[GalNAc(a1-3)]Gal(b1-3)GlcNAc(b1-2)Man(a1-3)[Fuc(a1-2)[GalNAc(a1-3)]Gal(b1-3)GlcNAc(b1-2)Man(a1-6)]Man(b1-4)GlcNAc(b1-4)[Fuc(a1-6)]GlcNAc
# Method in brief: as §1
# [8] = molecular target: Fuc(a1-2)[GalNAc(a1-3)]Gal(b1-3)GlcNAc(b1-6)GalNAc
# Method in brief: as §1
# [9] = molecular target: Gal(a1-3)Gal(b1-4)GlcNAc(b1-3)GalNAc
# Method in brief: as §1
# [10] = molecular target: Gal(b1-3)GlcNAc(b1-6)[Gal(b1-3)]GalNAc
# Method in brief: as §1
# [11] = molecular target: Gal(b1-3)[Fuc(a1-4)]GlcNAc
# Method in brief: as §1
# [12] = molecular target: Gal(b1-4)GlcNAc(b1-2)Man(a1-3)[Gal(b1-4)GlcNAc(b1-2)Man(a1-6)][Gal(b1-4)GlcNAc(b1-4)]Man(b1-4)GlcNAc(b1-4)[Fuc(a1-6)]GlcNAc
# Method in brief: as §1
# [13] = molecular target: Gal(b1-4)GlcNAc(b1-2)Man(a1-6)Man(b1-4)GlcNAc(b1-4)GlcNAc
# Method in brief: as §1
# Gal3S(b1-3)GalNAc = molecular target: Gal3S(b1-3)GalNAc
# Method in brief: as §1
# [14] = molecular target: Gal3S(b1-3)[Fuc(a1-4)]GlcNAc
# Method in brief: as §1
# Gal6S(b1-4)Glc = molecular target: Gal6S(b1-4)Glc
# Method in brief: as §1
# [15] = molecular target: GalNAc(b1-4)GlcNAc(b1-2)Man
# Method in brief: as §1
# GalNAc(b1-6)GalNAc = molecular target: GalNAc(b1-6)GalNAc
# Method in brief: as §1
# [16] = molecular target: GalNAc3S(b1-4)[Fuc(a1-3)]GlcNAc
# Method in brief: as §1
# GalNAc6S(b1-4)GlcNAc = molecular target: GalNAc6S(b1-4)GlcNAc
# Method in brief: as §1
# [17] = molecular target: GlcNAc(a1-3)Gal(b1-4)GlcNAc
# Method in brief: as §1
# [18] = molecular target: GlcNAc(a1-4)Gal(b1-3)GlcNAc
# Method in brief: as §1
# [19] = molecular target: GlcNAc(a1-4)Gal(b1-4)GlcNAc(b1-3)Gal(b1-4)GlcNAc(b1-3)Gal(b1-4)GlcNAc
# Method in brief: as §1
# [20] = molecular target: GlcNAc(b1-2)Man(a1-3)[GlcNAc(b1-2)Man(a1-6)]Man(b1-4)GlcNAc(b1-4)[Fuc(a1-6)]GlcNAc
# Method in brief: as §1
# [21] = molecular target: GlcNAc(b1-2)Man(a1-3)[GlcNAc(b1-4)][GlcNAc(b1-2)Man(a1-6)]Man(b1-4)GlcNAc(b1-4)GlcNAc
# Method in brief: as §1
# [22] = molecular target: GlcNAc(b1-2)Man(a1-3)[GlcNAc(b1-4)][GlcNAc(b1-2)Man(a1-6)]Man(b1-4)GlcNAc(b1-4)[Fuc(a1-6)]GlcNAc
# Method in brief: as §1
# [23] = molecular target: GlcNAc(b1-4)GlcNAc(b1-4)GlcNAc
# Method in brief: as §1
# [24] = molecular target: GlcNAc(b1-4)GlcNAc(b1-4)GlcNAc(b1-4)GlcNAc(b1-4)GlcNAc(b1-4)GlcNAc
# Method in brief: as §1
# [25] = molecular target: Man(a1-2)Man(a1-3)[Man(a1-6)]Man(a1-6)[Man(a1-2)Man(a1-3)]Man(b1-4)GlcNAc(b1-4)GlcNAc
# Method in brief: as §1
# [26] = molecular target: Man(a1-2)Man(a1-6)[Man(a1-3)]Man(a1-6)[Man(a1-2)Man(a1-2)Man(a1-3)]Man
# Method in brief: as §1
# MurNAc(b1-4)GlcNAc = molecular target: MurNAc(b1-4)GlcNAc
# Method in brief: as §1
# Neu5Ac(a2-6)Gal = molecular target: Neu5Ac(a2-6)Gal
# Method in brief: as §1
# [27] = molecular target: Neu5Ac(a2-6)Gal(b1-4)GlcNAc(b1-2)Man(a1-3)[GlcNAc(b1-2)Man(a1-6)]Man(b1-4)GlcNAc(b1-4)GlcNAc
# Method in brief: as §1
# [28] = molecular target: Neu5Ac(a2-6)Gal(b1-4)GlcNAc(b1-3)Gal(b1-4)GlcNAc(b1-3)[Neu5Ac(a2-6)Gal(b1-4)GlcNAc(b1-3)Gal(b1-4)GlcNAc(b1-6)]GalNAc
# Method in brief: as §1
# [29] = molecular target: Neu5Ac(a2-6)GalNAc(b1-4)GlcNAc
# Method in brief: as §1
# [30] = molecular target: Neu5Ac(a2-6)GlcNAc(b1-4)GlcNAc(b1-4)GlcNAc
# Method in brief: as §1
# [31] = molecular target: Neu5Gc(a2-3)Gal(b1-4)GlcNAc
# Method in brief: as §1
binder,measurement,setting,value
B1,glycan array binding signal (z-score),Fuc(a1-2)Gal(b1-3)GalNAc,-0.288
same,glycan array binding signal (z-score),Fuc(a1-2)Gal(b1-3)GlcNAc,-0.281
same,glycan array binding signal (z-score),[1],-0.138
same,glycan array binding signal (z-score),[2],-0.371
same,glycan array binding signal (z-score),[3],-0.362
same,glycan array binding signal (z-score),[4],-0.316
same,glycan array binding signal (z-score),[5],-0.32
same,glycan array binding signal (z-score),Fuc(a1-2)Gal6S(b1-4)Glc,-0.317
same,glycan array binding signal (z-score),[6],-0.335
same,glycan array binding signal (z-score),[7],-0.375
same,glycan array binding signal (z-score),[8],-0.363
same,glycan array binding signal (z-score),[9],-0.361
same,glycan array binding signal (z-score),[10],-0.308
same,glycan array binding signal (z-score),[11],-0.262
same,glycan array binding signal (z-score),[12],-0.225
same,glycan array binding signal (z-score),[13],-0.334
same,glycan array binding signal (z-score),Gal3S(b1-3)GalNAc,-0.25
same,glycan array binding signal (z-score),[14],-0.318
same,glycan array binding signal (z-score),Gal6S(b1-4)Glc,-0.305
same,glycan array binding signal (z-score),[15],5.67
same,glycan array binding signal (z-score),GalNAc(b1-6)GalNAc,0.458
same,glycan array binding signal (z-score),[16],-0.38
same,glycan array binding signal (z-score),GalNAc6S(b1-4)GlcNAc,4.94
same,glycan array binding signal (z-score),[17],3.83
same,glycan array binding signal (z-score),[18],1.3
same,glycan array binding signal (z-score),[19],4.1
same,glycan array binding signal (z-score),[20],-0.287
same,glycan array binding signal (z-score),[21],3.99
same,glycan array binding signal (z-score),[22],3.73
same,glycan array binding signal (z-score),[23],4.83
same,glycan array binding signal (z-score),[24],4.62
same,glycan array binding signal (z-score),[25],-0.325
same,glycan array binding signal (z-score),[26],-0.367
same,glycan array binding signal (z-score),MurNAc(b1-4)GlcNAc,4.79
same,glycan array binding signal (z-score),Neu5Ac(a2-6)Gal,-0.258
same,glycan array binding signal (z-score),[27],-0.338
same,glycan array binding signal (z-score),[28],-0.332
same,glycan array binding signal (z-score),[29],4.03
same,glycan array binding signal (z-score),[30],5.02
same,glycan array binding signal (z-score),[31],-0.264
